What all share (assay): DAPPL (digital affinity profiling via proximity ligation, sequencing); 10 mM Tris-HCl pH 7.5, 50 mM NaCl, 1 mM DTT, 4% glycerol, room temperature, 30 min; GST-TFs on glutathione beads, 16-mer random dsDNA library, 0.1% formaldehyde crosslink after washing; high values mean tight binding
For assay [1], the target named is T1, FLI1 (Homo sapiens, UniProt Q01543 1-452).
T1 sequence: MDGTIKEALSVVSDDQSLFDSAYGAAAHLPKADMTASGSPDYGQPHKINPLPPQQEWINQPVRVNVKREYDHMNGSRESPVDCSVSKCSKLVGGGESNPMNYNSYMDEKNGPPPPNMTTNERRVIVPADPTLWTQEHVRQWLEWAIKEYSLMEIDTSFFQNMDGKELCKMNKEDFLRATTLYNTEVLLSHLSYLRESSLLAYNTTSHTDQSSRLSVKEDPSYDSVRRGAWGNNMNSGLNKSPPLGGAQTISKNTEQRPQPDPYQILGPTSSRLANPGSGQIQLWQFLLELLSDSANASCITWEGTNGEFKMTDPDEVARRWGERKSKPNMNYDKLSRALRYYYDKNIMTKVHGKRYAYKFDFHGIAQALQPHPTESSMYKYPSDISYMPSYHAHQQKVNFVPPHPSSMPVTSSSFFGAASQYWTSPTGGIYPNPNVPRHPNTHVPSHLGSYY
The note with it: protein: recombinant; tags: N-terminal GST; dsDNA, one strand shown. A digest of the protocol: (§1)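 Binding signal is each hexamer's read frequency for a factor divided by its frequency in the tag-only sample. The factors were GST-fused human transcription factors from yeast, captured on glutathione beads, DNA-barcoded and pooled with that sample. Pools were incubated with 200 nmole of a random double-stranded 16-mer DNA library in Tris/NaCl/DTT/glycerol buffer at room temperature for 30 min, then washed, crosslinked with 0.1% formaldehyde, proximity-ligated with BsaI/T4 ligase (1 h, 37 °C), PCR-amplified and sequenced on an Illumina NextSeq500.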

The target in assay [2] is HSF1 (Homo sapiens, UniProt Q00613 1-529). Particulars: protein: recombinant; tags: N-terminal GST; chain copies: 3; dsDNA, one strand shown. The method, boiled down:
as §1

Assay [3] deals with T2, ETV2 (Homo sapiens, UniProt O00321 1-342).
T2 sequence: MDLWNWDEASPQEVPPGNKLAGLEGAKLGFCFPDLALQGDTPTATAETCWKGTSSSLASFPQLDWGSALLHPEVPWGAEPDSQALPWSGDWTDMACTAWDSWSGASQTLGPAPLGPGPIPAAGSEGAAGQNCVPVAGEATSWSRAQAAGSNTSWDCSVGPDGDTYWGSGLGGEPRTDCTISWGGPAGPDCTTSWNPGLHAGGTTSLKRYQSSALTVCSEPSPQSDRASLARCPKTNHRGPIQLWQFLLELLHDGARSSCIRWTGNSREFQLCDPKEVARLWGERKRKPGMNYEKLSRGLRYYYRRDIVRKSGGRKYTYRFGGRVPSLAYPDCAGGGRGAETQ
The note with it: protein: recombinant; tags: N-terminal GST; dsDNA, one strand shown. A digest of the protocol:
as §1

Assay [4] has as its target SPI1 (Homo sapiens, UniProt P17947 1-270). Particulars: protein: recombinant; tags: N-terminal GST; dsDNA, one strand shown. The method, boiled down:
as §1

The target in assay [5] is T3, FEV (Homo sapiens, UniProt Q99581 1-238).
T3 sequence: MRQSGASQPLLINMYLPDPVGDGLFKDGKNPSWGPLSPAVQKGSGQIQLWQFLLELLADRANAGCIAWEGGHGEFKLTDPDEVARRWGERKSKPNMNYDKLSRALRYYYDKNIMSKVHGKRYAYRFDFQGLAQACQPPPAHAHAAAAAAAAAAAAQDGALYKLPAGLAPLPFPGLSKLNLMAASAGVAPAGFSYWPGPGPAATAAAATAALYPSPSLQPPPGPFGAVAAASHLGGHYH
The note with it: protein: recombinant; tags: N-terminal GST; dsDNA, one strand shown. The method, boiled down: as §1

Assay [6] deals with T4, ELF5 (Homo sapiens, UniProt Q9UKW6-2 1-255).
T4 sequence: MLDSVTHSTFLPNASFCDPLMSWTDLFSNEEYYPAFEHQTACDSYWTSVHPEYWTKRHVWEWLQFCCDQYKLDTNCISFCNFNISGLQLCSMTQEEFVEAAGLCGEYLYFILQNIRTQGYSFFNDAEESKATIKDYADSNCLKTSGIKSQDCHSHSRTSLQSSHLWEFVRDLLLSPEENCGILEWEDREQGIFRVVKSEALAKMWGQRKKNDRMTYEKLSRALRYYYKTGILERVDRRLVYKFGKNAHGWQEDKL
The note with it: protein: recombinant; tags: N-terminal GST; dsDNA, one strand shown. The method, boiled down: as §1

In assay [7] the target is CRX (Homo sapiens, UniProt O43186 1-299). Particulars: protein: recombinant; tags: N-terminal GST; dsDNA, one strand shown. A digest of the protocol:
as §1

Chain of HSF1 (Q00613 whole entry): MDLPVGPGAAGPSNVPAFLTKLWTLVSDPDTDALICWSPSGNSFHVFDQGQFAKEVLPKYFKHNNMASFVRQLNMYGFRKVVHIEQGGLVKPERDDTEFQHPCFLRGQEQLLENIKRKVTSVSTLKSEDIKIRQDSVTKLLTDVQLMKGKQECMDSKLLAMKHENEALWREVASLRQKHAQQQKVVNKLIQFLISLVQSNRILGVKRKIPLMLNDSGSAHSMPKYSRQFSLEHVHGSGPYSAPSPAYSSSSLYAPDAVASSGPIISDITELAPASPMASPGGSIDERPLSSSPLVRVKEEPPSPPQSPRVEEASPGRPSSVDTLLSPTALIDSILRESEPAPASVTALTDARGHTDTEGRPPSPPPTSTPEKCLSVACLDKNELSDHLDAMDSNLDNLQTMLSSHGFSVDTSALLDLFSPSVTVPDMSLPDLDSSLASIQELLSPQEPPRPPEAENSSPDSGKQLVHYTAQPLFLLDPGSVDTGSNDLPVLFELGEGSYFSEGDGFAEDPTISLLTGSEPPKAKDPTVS
Chain of CRX (O43186 whole entry): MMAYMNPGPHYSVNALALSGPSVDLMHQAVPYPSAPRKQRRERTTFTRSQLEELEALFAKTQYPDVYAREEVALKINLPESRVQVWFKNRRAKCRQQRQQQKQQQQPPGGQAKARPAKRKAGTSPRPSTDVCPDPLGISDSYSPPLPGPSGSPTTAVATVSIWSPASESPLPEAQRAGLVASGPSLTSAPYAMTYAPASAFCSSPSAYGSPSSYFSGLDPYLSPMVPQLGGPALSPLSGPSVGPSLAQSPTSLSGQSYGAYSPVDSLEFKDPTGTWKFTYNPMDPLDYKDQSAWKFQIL

On to CATGCG, for which the binding signal in assay [1] was 1.01 fold enrichment (6-mer frequency, TF over GST control); in assay [2], 1.07 fold enrichment (6-mer frequency, TF over GST control); in assay [3], 1 fold enrichment (6-mer frequency, TF over GST control).

Consider GTTCGC, for which the binding signal in assay [1] was 1.06 fold enrichment (6-mer frequency, TF over GST control); in assay [4], 1.04 fold enrichment (6-mer frequency, TF over GST control); in assay [5], 1.06 fold enrichment (6-mer frequency, TF over GST control); in assay [2] it was 1.12 fold enrichment (6-mer frequency, TF over GST control); in assay [3] it was 1.11 fold enrichment (6-mer frequency, TF over GST control); in assay [6] it was 1.01 fold enrichment (6-mer frequency, TF over GST control).

On to TCAATC, for which the binding signal in assay [1] was 1.08 fold enrichment (6-mer frequency, TF over GST control); in assay [4], 1.06 fold enrichment (6-mer frequency, TF over GST control); in assay [2], 1.13 fold enrichment (6-mer frequency, TF over GST control); in assay [3] it was 1.13 fold enrichment (6-mer frequency, TF over GST control); in assay [7], 1.33 fold enrichment (6-mer frequency, TF over GST control).

On to TCTAGA, for which the binding signal was 1.05 fold enrichment (6-mer frequency, TF over GST control) in assay [1]; 6.17 fold enrichment (6-mer frequency, TF over GST control) in assay [2]; 2.19 fold enrichment (6-mer frequency, TF over GST control) in assay [7].

Consider TTAGAT, for which the binding signal is 1.05 fold enrichment (6-mer frequency, TF over GST control) in assay [1]; 1.01 fold enrichment (6-mer frequency, TF over GST control) in assay [5]; 1.49 fold enrichment (6-mer frequency, TF over GST control) in assay [2]; 1.16 fold enrichment (6-mer frequency, TF over GST control) in assay [3]; 2.04 fold enrichment (6-mer frequency, TF over GST control) in assay [7].

Take TGATTA: the binding signal is 1.07 fold enrichment (6-mer frequency, TF over GST control) in assay [1]; 1.58 fold enrichment (6-mer frequency, TF over GST control) in assay [2]; 1.07 fold enrichment (6-mer frequency, TF over GST control) in assay [3]; 2.23 fold enrichment (6-mer frequency, TF over GST control) in assay [7]; 1.03 fold enrichment (6-mer frequency, TF over GST control) in assay [6].

Turning to CGTTTA, the binding signal in assay [1] is 1.08 fold enrichment (6-mer frequency, TF over GST control); in assay [4], 1.06 fold enrichment (6-mer frequency, TF over GST control); in assay [5], 1.09 fold enrichment (6-mer frequency, TF over GST control); in assay [2], 1.06 fold enrichment (6-mer frequency, TF over GST control); in assay [3], 1.03 fold enrichment (6-mer frequency, TF over GST control); in assay [7], 1.19 fold enrichment (6-mer frequency, TF over GST control). Also, the binding signal in assay [6] is 1.07 fold enrichment (6-mer frequency, TF over GST control).

Regarding GTAAGC, the binding signal in assay [1] was 1.02 fold enrichment (6-mer frequency, TF over GST control); in assay [2], 1.04 fold enrichment (6-mer frequency, TF over GST control); in assay [7] it was 1.51 fold enrichment (6-mer frequency, TF over GST control).

As to TTGCCA, the binding signal in assay [1] is 1.07 fold enrichment (6-mer frequency, TF over GST control); in assay [4], 1.07 fold enrichment (6-mer frequency, TF over GST control); in assay [5] it was 1.11 fold enrichment (6-mer frequency, TF over GST control); in assay [2], 1.01 fold enrichment (6-mer frequency, TF over GST control); in assay [7] it was 1.06 fold enrichment (6-mer frequency, TF over GST control); in assay [6], 1.04 fold enrichment (6-mer frequency, TF over GST control).

As for TAAGGG, the binding signal in assay [1] is 1.01 fold enrichment (6-mer frequency, TF over GST control); in assay [5] it was 1 fold enrichment (6-mer frequency, TF over GST control); in assay [2], 1.12 fold enrichment (6-mer frequency, TF over GST control); in assay [7], 1.49 fold enrichment (6-mer frequency, TF over GST control); in assay [6], 1.06 fold enrichment (6-mer frequency, TF over GST control).

As for CGTCTG, the binding signal in assay [1] was 1.13 fold enrichment (6-mer frequency, TF over GST control); in assay [4], 1.06 fold enrichment (6-mer frequency, TF over GST control); in assay [5], 1.03 fold enrichment (6-mer frequency, TF over GST control); in assay [2], 1.01 fold enrichment (6-mer frequency, TF over GST control); in assay [3] it was 1.23 fold enrichment (6-mer frequency, TF over GST control).

As for CACCTA, the binding signal was 1.06 fold enrichment (6-mer frequency, TF over GST control) in assay [1] and 1.03 fold enrichment (6-mer frequency, TF over GST control) in assay [4].

For the sequence TCGCGT, the binding signal was 1.01 fold enrichment (6-mer frequency, TF over GST control) in assay [1]; 1 fold enrichment (6-mer frequency, TF over GST control) in assay [4]; 1.04 fold enrichment (6-mer frequency, TF over GST control) in assay [2].

For AGAAAC, the binding signal in assay [1] was 1.04 fold enrichment (6-mer frequency, TF over GST control); in assay [2] it was 1.78 fold enrichment (6-mer frequency, TF over GST control).

Turning to GCACCT, the binding signal in assay [1] was 1.07 fold enrichment (6-mer frequency, TF over GST control); in assay [4], 1.05 fold enrichment (6-mer frequency, TF over GST control); in assay [5], 1.04 fold enrichment (6-mer frequency, TF over GST control); in assay [3] it was 1.25 fold enrichment (6-mer frequency, TF over GST control).

ATGGGG: the binding signal was 1.11 fold enrichment (6-mer frequency, TF over GST control) in assay [1]; 1.11 fold enrichment (6-mer frequency, TF over GST control) in assay [4]; 1.05 fold enrichment (6-mer frequency, TF over GST control) in assay [5]; 1.16 fold enrichment (6-mer frequency, TF over GST control) in assay [3]; 1.03 fold enrichment (6-mer frequency, TF over GST control) in assay [7]; 1.1 fold enrichment (6-mer frequency, TF over GST control) in assay [6].

In the case of GGTAAC, the binding signal in assay [1] is 1.1 fold enrichment (6-mer frequency, TF over GST control); in assay [4], 1.02 fold enrichment (6-mer frequency, TF over GST control); in assay [5], 1.05 fold enrichment (6-mer frequency, TF over GST control); in assay [6], 1.02 fold enrichment (6-mer frequency, TF over GST control).

For the sequence ACAGCC, the binding signal in assay [1] is 1 fold enrichment (6-mer frequency, TF over GST control); in assay [5], 1.02 fold enrichment (6-mer frequency, TF over GST control); in assay [3], 1.05 fold enrichment (6-mer frequency, TF over GST control); in assay [6] it was 1.03 fold enrichment (6-mer frequency, TF over GST control).

With TCAGCT, the binding signal in assay [1] is 1.09 fold enrichment (6-mer frequency, TF over GST control); in assay [4], 1.04 fold enrichment (6-mer frequency, TF over GST control); in assay [2], 1.07 fold enrichment (6-mer frequency, TF over GST control); in assay [3], 1.11 fold enrichment (6-mer frequency, TF over GST control); in assay [7] it was 1.39 fold enrichment (6-mer frequency, TF over GST control).

Turning to TAGTTG, the binding signal in assay [1] was 1.04 fold enrichment (6-mer frequency, TF over GST control); in assay [3] it was 1.01 fold enrichment (6-mer frequency, TF over GST control); in assay [7], 1.03 fold enrichment (6-mer frequency, TF over GST control).

With CGCTAA, the binding signal was 1.01 fold enrichment (6-mer frequency, TF over GST control) in assay [1]; 1.09 fold enrichment (6-mer frequency, TF over GST control) in assay [2]; 1.09 fold enrichment (6-mer frequency, TF over GST control) in assay [3]; 1.34 fold enrichment (6-mer frequency, TF over GST control) in assay [7].

The record behind these values is article PMC7862700, “An all-to-all approach to the identification of sequence-specific readers for epigenetic DNA modifications on cytosine”.
